# Test results taken from PubChem BioAssay (NCI).
# Compounds without any hit were thinned out: in the full panel of roughly 79,000, 15% have a hit. Values without a mark were called inactive. Active and inactive are the calls of the source. No stated cut-off is given here; in the data, active means growth inhibition above about 70%; inactive means the rest.
# Experiment: NCI Yeast Anticancer Drug Screen. Data for the wt2 strain (AID 169);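 further: 0% = growth of vehicle-treated yeast cultures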
# Conditions: S. cerevisiae wt2 strain growth inhibition, hits give high values
# Protocol: Growth inhibition of yeast strains with defined genetic alterations is measured as a screen for potential anti-cancer activity. Selected strains with alterations in DNA damage repair or cell cycle control were exposed to compounds and growth inhibition was measured relative to vehicle treated controls. The strain used in this assay is wt2
SMILES,growth inhibition (at 1.2 µM),growth inhibition (at 3.7 µM),growth inhibition (at 11.0 µM),growth inhibition (at 33.0 µM),growth inhibition (at 100.0 µM)
O=C(NCCCCNCCCNC(=O)c1cc(-c2ccccc2)nc2ccccc12)c1cc(-c2ccccc2)nc2ccccc12,2%,-1%,-2%,20%,93% (active)
CCC#CCCCOC(=O)c1cc([N+](=O)[O-])cc([N+](=O)[O-])c1,-7%,-10%,4%,98% (active),99% (active)
COc1ccc(C2c3cc4c(cc3OC(C)(O)C2C)OCO4)c(OC)c1 (stereo not given),-2%,0%,-2%,1%,97% (active)
CC(C)NC(=O)OCc1c(COC(=O)NC(C)C)c(-c2ccc(Cl)c(Cl)c2)n2c1CCC2,-31%,-21%,-31%,-36%,26%
O=C(c1ccc(Cl)cc1)C1OC12C(=O)Nc1ccccc12 (stereo not given),9%,99% (active),99% (active),99% (active),99% (active)
O=C1CSc2cc([N+](=O)[O-])ccc2N1,19%,23%,14%,21%,4%
Cc1cc(CO)c(O)c(CNCc2cc(C)cc(CO)c2O)c1,-8%,-11%,-12%,-8%,98% (active)
NCCNc1ccc(NCCN)c2c1C(=O)c1c(O)ccc(O)c1C2=O,-15%,2%,44%,80% (active),52%
